For assay [1], the target named is Protein phosphatase 1D (Homo sapiens) (UniProt O15297). Briefly: RapidFire Mass Spectrometry qHTS Assay for Modulators of WT P53-Induced Phosphatase 1 (WIP1) (AID 1347424). Further: series mostly up to about 63 µM. An outline of the steps: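 RapidFire MS readout of dephosphorylated VEPPL-S-QETFS product, with 1 uM isotope-labelled peptide standard. Reaction: 10 nM WIP1, 2 uM phosphopeptide substrate, 5 min, room temperature, after 1 h compound preincubation; stopped with 0.5% formic acid.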

Assay [2] has the same target. Briefly: Rhodamine-PBP qHTS Assay for Modulators of WT P53-Induced Phosphatase 1 (WIP1) (AID 1347425). An outline of the steps:
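5 nM WIP1 + 10 uM Rh-PBP, 50 mM Tris pH 7.5, 30 mM MgCl2, 1 mM TCEP, 0.1 mM EGTA, BSA; cpds pinned, 1 hr RT; + 10 uM phosphopeptide; fluorescence 1-min reads x 11 min; delta = f1 - f0.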
Background: In qHTS, concentration-response curves come from the screen itself.

Assay [3] is described as follows: Primary qHTS for inhibitors of La Crosse Virus (LACV) - induced cell death in SH-SY5Y cells (AID 1508616).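 Further: top concentration of the series differs between compounds; higher means more rescue of cells from virus-induced death.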 An outline of the steps:
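Screening measures cell viability in LACV-infected SH-SY5Y cultures. Compound was added before virus (0.01 MOI), and ATP was detected by luminescence 6 days later.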

For assay [4], the target named is Calcium and integrin-binding protein 1 (Homo sapiens) (UniProt Q99828). In words: Primary qHTS for Identification of Calcium Integrin Binding Protein 1 (CIB1) Competitor (AID 1508620).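 Further: GST tagged CIB1 binding a fluorescein labelled alphaIIb integrin peptide tracer; top concentration of the series differs between compounds.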 An outline of the steps:
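Fluorescence polarization competition: GST-tagged CIB1 (1 uM final) preincubated with compound 15 min at room temperature, then FITC-labelled alphaIIb peptide (100 nM final) added. After 15 min at room temperature, polarization read at Ex 480/Em 540.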

The nature of assay [5]: A High-Content qHTS Against Drug Library for the Identification of Small Molecules that Inhibit DYT1 Early Onset Primary Dystonia-Associated Cell Pathology (AID 1645839; calls by dose curve; further: series mostly up to about 46 µM). An outline of the steps:
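Cells were seeded and left for 24 h, then dosed with compound alongside tetracycline induction of mutant EGFP-TorsinA. They were incubated for 48 h, fixed in 4% paraformaldehyde, permeabilized and imaged for mislocalization (%pathology) and cell count.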

Assay [6] addresses Cytochrome P450 2C9 (Homo sapiens) (UniProt P11712). In words: Cytochrome P450 family 2 subfamily C member 9 (CYP2C9) small molecule antagonists: luciferase biochemical (cell-free) qHTS assay (AID 1645842; active means well fitted curve in the direction sought with a large enough effect in the repeat runs; an effect the other way counts as inactive or inconclusive; further: potency means the concentration at half of the fitted maximal effect; nearly all actives have a fitted effect of over 55% in size). An outline of the steps: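 P450-Glo CYP2C9 system: proluciferin substrate with enzyme in mix containing 0.4% BSA, 10 min at room temperature, then NADPH regeneration solution added and incubated 1 h at 37C. Detection reagent stopped reaction; luminescence read after 20 min as RLU.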

Assay [7] can be described thus: Counterscreen qHTS for small molecule stabilizers of the endoplasmic reticulum resident proteome: GLuc-NoTag assay (AID 1508627). Further: potency means the concentration at half of the fitted maximal effect. An outline of the steps:
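Counterscreen line: SH-SY5Y-GLuc-NoTag. Seed, 5 h; compound, 19 h; thapsigargin 100 nM, 4 h; 37C/5% CO2. Readout: secreted GLuc luminescence, coelenterazine 0.07x final, no lysis.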
In general terms: The purpose of a counterscreen is to sort out artefacts and off-target activity.

Assay [8] is described as follows: Confirmatory qHTS for small molecule stabilizers of the endoplasmic reticulum resident proteome: Secreted ER Calcium Modulated Protein (SERCaMP) assay (AID 1508628). Further: series mostly up to about 76 µM; nearly all actives have a fitted effect of over 40% in size. An outline of the steps: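 GLuc-SERCaMP-expressing SH-SY5Y cells, pretreated 16 h with compound, are challenged with thapsigargin to empty ER calcium stores; after 4 h, coelenterazine is added directly to the medium and luminescence is imaged.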

For assay [9], the target named is Cytochrome P450 2D6 (Homo sapiens) (UniProt P10635). Briefly: Cytochrome P450 family 2 subfamily D member 6 (CYP2D6) small molecule antagonists: luciferase biochemical (cell-free) qHTS assay (AID 1645840; active means well fitted curve in the direction sought with a large enough effect in the repeat runs; an effect the other way counts as inactive or inconclusive; further: potency means the concentration at half of the fitted maximal effect; nearly all actives have a fitted effect of over 55% in size). An outline of the steps: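 P450-Glo CYP2D6 system: proluciferin substrate converted by enzyme to luciferin, read by luminescence proportional to activity. Enzyme-substrate mix with compound 10 min at room temperature, then NADPH regeneration 1 h before detection reagent.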

The target of assay [10] is N-terminal Xaa-Pro-Lys N-methyltransferase 1 (Homo sapiens) (UniProt Q9BV86). Briefly: Confirmatory qHTS for Inhibitors of N-terminal methyltransferase 1 (NTMT1): MTaseGlo Assay (AID 1645874).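 Further: luminescence from SAH made as NTMT1 methylates SPKRIA peptide using SAM; series mostly up to about 100 µM; nearly all actives have a fitted effect of over 65% in size.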 An outline of the steps: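 Enzyme mix (125 nM NTMT1, 100 uM SAM) + compound, 15 min RT; + 1 uM SPKRIA, 30 min RT, dark; MTase-Glo reagent 30 min, detection solution 30 min; luminescence. % inhibition vs no-enzyme/DMSO controls, 4-parameter Hill fit.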

Assay [11] can be described thus: Primary qHTS for inhibitors of nuclear receptor binding SET domain protein 2 (NSD2) in an isogenic RCH-ACV NSD2 p.E1099K mutant (9B) (AID 1645876). Further: nearly all actives have a fitted effect of over 70% in size. Further: potency means the concentration at half of the fitted maximal effect.
Assay [12] in a line: Primary qHTS for inhibitors of nuclear receptor binding SET domain protein 2 (NSD2) in an RCH-ACV wild type WT cells (2C) (AID 1645877). Further: nearly all actives have a fitted effect of over 70% in size. Further: potency means the concentration at half of the fitted maximal effect.
Assay [13] in a line: Cell Viability qHTS for small molecule stabilizers of the endoplasmic reticulum resident proteome (AID 1508629).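 Further: potency means the concentration at half of the fitted maximal effect; compound exposure about 46 h in total before the viability read.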 The following applies: cell viability counter-screen, 100 nM thapsigargin for final 4 h. An excerpt:
Assay Provider: Brandon K. Harvey Ph.D.
National Institute on Drug Abuse, National Institutes of Health, Baltimore, MD
Endoplasmic reticulum (ER) dysregulation is associated with human pathologies including neurodegenerative, cardiovascular, muscular, and diabetic conditions. Maintenance of ER calcium is critical for functions of the ER and its depletion can lead to loss of ER resident proteins, in a process termed exodosis. Therapeutic compounds capable of attenuating the redistribution of ER proteins under pathological conditions may slow or stop disease progression. To identify such compounds, we performed a quantitative high-throughput screen (qHTS) using the SERCaMP assay, which monitors secretion of ER resident proteins triggered by calcium depletion.
SERCaMP was initially developed as a reporter of ER calcium homeostasis using a Gaussia luciferase with a modified signal peptide and carboxy-terminus (GLuc-SERCaMP), modifications that confer secretion of the reporter in response to ER calcium depletion (Henderson et al., 2014). The assay was used to screen 9,501 compounds, including a collection of drugs approved by the FDA (US), EMA (EU), NHI (Japan), and HC (Canada) regulatory agencies (Huang et al., 2011). Since the SERCaMP reporter reflects the exodosis phenomenon (Trychta et al., 2018a), compounds identified in the screen have the potential to prevent exodosis by different mechanisms such as stabilizing ER calcium or augmenting ERS retrieval.
1. Henderson, M.J., Wires, E.S., Trychta, K.A., Richie, C.T., and Harvey, B.K. (2014). SERCaMP: a carboxy-terminal protein modification that enables monitoring of ER calcium homeostasis. Mol Biol Cell 25, 2828-2839.
2. Huang, R., Southall, N., Wang, Y., Yasgar, A., Shinn, P., Jadhav, A., Nguyen, D.T., and Austin, C.P. (2011). The NCGC pharmaceutical collection: a comprehensive resource of clinically approved drugs enabling repurposing and chemical genomics. Sci Transl Med 3, 80ps16.
3. Trychta, K.A., Back, S., Henderson, M.J., and Harvey, B.K. (2018a). KDEL Receptors Are Differentially Regulated to Maintain the ER Proteome under Calcium Deficiency. Cell Rep 25, 1829-1840 e1826.
SEQUENCE No. (1, 2, 3, etc.); […] (e.g., Cells, Incubation, Reagent, etc.); VALUE and DESCRIPTION.
1; Reagent; 5 uL; 1000 SH-SY5Y cells per wells
3; Compound; 23 nL; Control inhibitor / compound library
5; Reagent; 100 nM; Thapsigargin
7; Reagent; 5 uL; CellTiter-Glo (Promega)
8; Time; 10 min; room temperature
9; Detection; Luminescence; ViewLux imaging system
NOTES (numbers refer to sequence above)
1; SH-SY5Y human neuroblastoma cells stably expressing GLuc-SERCaMP (SH-SY5Y-GLuc-ASARTDL) cells were seeded in 1,536 well white tissue culture treated plates (Corning, Cat# 7464) in DMEM-high glucose-sodium pyruvate (ThermoFisher Scientific, Cat #10569) supplemented with 10% bovine growth serum (Hyclone), 10 U/ml penicillin (Gibco), 10 ug/ml streptomycin (Gibco), and 20 mM HEPES.
2; Assay plates were incubated for 5 hr at 37C in a humidified incubator containing 5% CO2.
3; qHTS libraries (23 nl, final concentrations of 1.53 uM, 7.67 uM, 38.3 uM) or controls (neutral control: DMSO, positive control: dantrolene) were added using a Kalypsis pin-tool Robotic System equipped with 1536 pinheads.
4; Cells were then incubated for 42 hours at 37C, 5% CO2.
5; Thapsigargin was added at 100 nM to deplete ER calcium stores.
6; Cells were incubated for 4 hr (37C, 5% CO2).
7; Cell viability was measured using the CellTiter-Glo Luminescent Cell Viability Assay (Promega). Briefly, an equal volume of reagent was added to each well. Plates were rotated for 2 min.
8; Assay plates were incubated for 10 min at room temperature.
9; Luminescence was measured using a ViewLux CCD imaging system (Perkin Elmer) equipped with clear filters.

Assay [14] can be described thus: Primary qHTS for small molecule stabilizers of the endoplasmic reticulum resident proteome: Secreted ER Calcium Modulated Protein (SERCaMP) assay (AID 1508630). An outline of the steps: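 The SH-SY5Y reporter protocol was run at 3 concentrations up to 38.3 uM (primary) or 11 concentrations (follow-up): 16 h compound, 100 nM thapsigargin for 4 h, then extracellular luciferase luminescence.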

For assay [15], the target named is Rap guanine nucleotide exchange factor 3 (Homo sapiens) (UniProt O95398). Briefly: Confirmatory qHTS for antagonist of cAMP-regulated guanine nucleotide exchange factor 3 (EPAC1) (AID 1645880). Further: nearly all actives have a fitted effect of over 55% in size. An outline of the steps:
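Released BODIPY-GDP fluoresces less than Rap1-bound BODIPY-GDP; the signal is followed at 480/540 nm at 5-min intervals over 30 min, after 5 min at room temperature. Reactions contain 100 nM EPAC1, 250 nM RAP1B-BODIPY-GDP and 50 uM GDP; results are normalized to ATA and DMSO.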

Values joined by “and” are separate entries in the source; they are usually repeats but may differ in a detail not shown here. Identical values can stand only once. Results filed as inconclusive are left out. Active and inactive are the calls of the source. Unless noted, the call rests on the fitted dose curve; in most records, active means well fitted curve in the direction sought with a large enough effect; inconclusive means small, poorly fitted or top-dose-only effect, or another doubt; inactive means no such curve, though single readings can be large; an effect the other way counts as inactive or inconclusive.

Calcium and integrin-binding protein 1 (Homo sapiens), sequence (Q99828 whole entry, looked up): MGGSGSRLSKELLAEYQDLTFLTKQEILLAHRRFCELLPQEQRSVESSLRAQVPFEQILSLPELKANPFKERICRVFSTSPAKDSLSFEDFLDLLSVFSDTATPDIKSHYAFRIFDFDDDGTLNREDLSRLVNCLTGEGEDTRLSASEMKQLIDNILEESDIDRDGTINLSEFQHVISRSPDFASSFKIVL
Protein phosphatase 1D (Homo sapiens), sequence (O15297 whole entry, looked up): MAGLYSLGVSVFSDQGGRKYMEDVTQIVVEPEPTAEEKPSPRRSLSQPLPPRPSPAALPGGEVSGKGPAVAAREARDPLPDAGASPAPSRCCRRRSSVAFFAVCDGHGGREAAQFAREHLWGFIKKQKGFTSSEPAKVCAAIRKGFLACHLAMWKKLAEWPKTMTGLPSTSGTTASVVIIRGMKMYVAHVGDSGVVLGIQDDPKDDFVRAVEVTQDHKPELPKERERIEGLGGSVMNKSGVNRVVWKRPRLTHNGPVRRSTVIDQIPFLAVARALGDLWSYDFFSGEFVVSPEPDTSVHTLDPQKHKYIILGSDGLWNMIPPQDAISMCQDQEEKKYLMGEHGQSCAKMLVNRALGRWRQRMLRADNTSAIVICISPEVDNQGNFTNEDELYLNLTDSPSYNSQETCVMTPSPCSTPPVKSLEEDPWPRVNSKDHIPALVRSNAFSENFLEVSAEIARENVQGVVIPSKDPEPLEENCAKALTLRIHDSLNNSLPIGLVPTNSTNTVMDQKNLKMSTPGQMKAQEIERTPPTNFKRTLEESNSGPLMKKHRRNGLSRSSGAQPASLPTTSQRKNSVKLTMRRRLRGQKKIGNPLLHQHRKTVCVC
Cytochrome P450 2C9 (Homo sapiens), sequence (P11712 whole entry, looked up): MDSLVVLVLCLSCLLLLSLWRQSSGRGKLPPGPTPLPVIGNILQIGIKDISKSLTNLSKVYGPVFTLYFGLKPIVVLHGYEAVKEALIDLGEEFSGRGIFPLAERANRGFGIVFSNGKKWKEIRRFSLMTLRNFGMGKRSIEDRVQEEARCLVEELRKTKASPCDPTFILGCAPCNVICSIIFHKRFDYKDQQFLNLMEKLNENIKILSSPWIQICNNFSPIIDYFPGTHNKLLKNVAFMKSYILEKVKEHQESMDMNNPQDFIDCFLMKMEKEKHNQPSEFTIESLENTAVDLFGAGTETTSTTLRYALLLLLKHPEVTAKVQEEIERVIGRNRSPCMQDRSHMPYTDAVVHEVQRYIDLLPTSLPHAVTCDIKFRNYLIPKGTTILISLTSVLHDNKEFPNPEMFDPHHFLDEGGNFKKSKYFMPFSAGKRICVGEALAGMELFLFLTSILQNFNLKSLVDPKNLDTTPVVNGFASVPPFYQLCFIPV
Cytochrome P450 2D6 (Homo sapiens), sequence (P10635 whole entry, looked up): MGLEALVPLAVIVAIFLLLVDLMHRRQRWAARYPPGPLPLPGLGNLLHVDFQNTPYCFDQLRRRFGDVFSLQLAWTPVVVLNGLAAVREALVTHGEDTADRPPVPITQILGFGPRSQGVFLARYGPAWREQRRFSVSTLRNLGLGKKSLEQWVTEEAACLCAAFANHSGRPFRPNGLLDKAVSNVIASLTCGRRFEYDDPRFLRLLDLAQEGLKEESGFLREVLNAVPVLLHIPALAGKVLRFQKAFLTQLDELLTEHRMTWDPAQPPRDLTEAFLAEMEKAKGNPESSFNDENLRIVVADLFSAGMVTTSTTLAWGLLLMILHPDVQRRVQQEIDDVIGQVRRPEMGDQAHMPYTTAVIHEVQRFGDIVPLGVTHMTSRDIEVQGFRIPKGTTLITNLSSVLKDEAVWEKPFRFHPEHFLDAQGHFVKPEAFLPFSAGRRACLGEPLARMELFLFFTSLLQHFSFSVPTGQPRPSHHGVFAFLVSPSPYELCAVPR
N-terminal Xaa-Pro-Lys N-methyltransferase 1 (Homo sapiens), sequence (Q9BV86 whole entry, looked up): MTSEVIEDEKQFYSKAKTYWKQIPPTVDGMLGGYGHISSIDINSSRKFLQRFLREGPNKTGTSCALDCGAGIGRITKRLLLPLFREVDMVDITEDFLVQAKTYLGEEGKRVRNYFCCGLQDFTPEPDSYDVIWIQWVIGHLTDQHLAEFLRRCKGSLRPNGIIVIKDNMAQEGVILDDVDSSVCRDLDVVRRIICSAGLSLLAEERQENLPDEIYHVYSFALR
Rap guanine nucleotide exchange factor 3 (Homo sapiens), sequence (O95398 whole entry, looked up): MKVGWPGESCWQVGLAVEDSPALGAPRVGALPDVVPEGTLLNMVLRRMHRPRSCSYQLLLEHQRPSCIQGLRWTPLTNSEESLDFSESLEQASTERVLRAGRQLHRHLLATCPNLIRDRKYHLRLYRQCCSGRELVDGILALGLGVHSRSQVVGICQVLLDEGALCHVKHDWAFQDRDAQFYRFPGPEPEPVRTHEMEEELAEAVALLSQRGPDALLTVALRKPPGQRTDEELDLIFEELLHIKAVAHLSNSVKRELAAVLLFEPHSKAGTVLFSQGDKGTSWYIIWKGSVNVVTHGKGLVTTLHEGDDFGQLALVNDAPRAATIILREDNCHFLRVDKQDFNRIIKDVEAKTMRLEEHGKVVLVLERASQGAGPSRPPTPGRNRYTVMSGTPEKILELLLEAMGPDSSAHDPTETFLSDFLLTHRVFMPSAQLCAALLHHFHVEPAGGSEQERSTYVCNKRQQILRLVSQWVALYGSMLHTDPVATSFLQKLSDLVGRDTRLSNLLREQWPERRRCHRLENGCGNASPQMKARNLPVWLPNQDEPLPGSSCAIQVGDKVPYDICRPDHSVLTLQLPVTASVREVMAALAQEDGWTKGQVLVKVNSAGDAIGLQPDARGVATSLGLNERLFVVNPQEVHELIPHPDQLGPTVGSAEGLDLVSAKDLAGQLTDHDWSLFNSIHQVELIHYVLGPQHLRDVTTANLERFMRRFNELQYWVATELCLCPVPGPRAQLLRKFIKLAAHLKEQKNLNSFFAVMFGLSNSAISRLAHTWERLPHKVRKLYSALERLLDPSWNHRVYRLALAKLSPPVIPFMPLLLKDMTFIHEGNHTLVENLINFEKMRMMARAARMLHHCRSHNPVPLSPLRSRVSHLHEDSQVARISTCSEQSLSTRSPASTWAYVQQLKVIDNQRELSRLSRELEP

As to `COc1c2occc2cc2ccc(=O)oc12`, the Potency entry in assay [1], in assay [3], in [4] and in [5] was “inactive” throughout. Moreover, the call in [2] was inactive. Moreover, in assay [6], the Potency was 3.89 µM (active).

As for `O=C(O)c1cccc(-c2noc(-c3ccccc3F)n2)c1`, the Potency result in assay [1], in assay [3], in assay [4], in assay [7], in [8] and in assay [5] was “inactive” each time. The Potency entry in assay [10], in assay [11] and in [12] was “inactive” in each case. In addition, in [2], the compound was called inactive. Also, the Potency in [9] and in assay [6] was 1.55 µM (active) each time.

For `COC(=O)C1=C(C)NC(C)=C(C(=O)OCCCN2CCC(c3ccccc3)(c3ccccc3)CC2)C1c1cccc([N+](=O)[O-])c1` (stereo not drawn), the Potency entry in assay [1], in assay [3], in assay [4], in assay [14] and in assay [15] was “inactive” each time. Also, the call in assay [2] was inactive. For the same compound, the Potency in [7] is 39.8 µM (active); in assay [13], 28.2 µM (active); in assay [11] it was 7.42 µM (active) and 7.5 µM (active); in assay [12], 6.61 µM (active) and 5.96 µM (active).

For `Clc1ccc(C(Cn2ccnc2)OCc2ccc(Sc3ccccc3)cc2)c(Cl)c1` (stereo not drawn), the Potency result in assay [1], in [3], in assay [4], in assay [14] and in assay [5] was “inactive” throughout. The result in assay [2] was inactive. In addition, the Potency was 0.155 µM (active) in assay [9], 2.75 µM (active) in [6], 18.6 µM (active) in assay [11] and 16.6 µM (active) in assay [12].

(Values after PubChem BioAssay (NCATS).)
